Laboratory results published in PubChem BioAssay (EPA / NIEHS).
“And” between values parts separate entries of the source, which are not always exact repeats. Equal values may be shown once. Some structures have more than one record in an assay (separate samples or runs), and their calls can disagree. The source made the active and inactive calls. Rule for the calls: active = hit-call score of the fitted dose curve at least 0.9, where 1 is the maximum; inactive = score below 0.9.

Key:
[1] = read-out: Cytochrome P450 (CYP1A1), CYP1A1 (gene 1543); assay: LTEA_HepaRG_CYP1A1: Life Technologies and Expression Analysis (LTEA) Assay for Cytochrome P450 (CYP1A1) using HepaRG (AID 2283454); details: mRNA level, 48 h; actives raise or lower the signal
Method in brief: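 HepaRG, 48 h post-plating switched to serum-free induction medium; 8-pt conc-response (top 100 uM, half-log, 0.5% DMSO), duplicates, 48 h. Lysis in RLT, TaqMan qRT-PCR for CYP1A1; gain or loss vs DMSO.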

[2] = read-out: Forkhead box O1 (FOXO1), FOXO1 (gene 2308); assay: LTEA_HepaRG_FOXO1: Life Technologies and Expression Analysis (LTEA) Assay for Forkhead box O1 (FOXO1) using HepaRG (AID 2283456); details: mRNA level, 48 h; actives raise or lower the signal
Method in brief: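 HepaRG, 48 h exposure, 8-pt half-log series from 100 uM in 0.5% DMSO, duplicates; Fluidigm qRT-PCR mRNA, housekeeping-normalised; bidirectional fit vs DMSO baseline.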

[3] = read-out: Forkhead box O3 (FOXO3), FOXO3 (gene 2309); assay: LTEA_HepaRG_FOXO3: Life Technologies and Expression Analysis (LTEA) Assay for Forkhead box O3 (FOXO3) using HepaRG (AID 2283459); details: mRNA level, 48 h; actives raise or lower the signal
Method in brief: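 qRT-PCR readout of FOXO3 transcript, normalized to three housekeeping genes (ACTB, GAPDH, POLR2A); gain or loss fitted against 0.5% DMSO vehicle. HepaRG cells, 48 h chemical exposure, 8-point half-log series, top 100 uM.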

[4] = read-out: ABC Transporter (ABCB1), ABCB1 (gene 5243); assay: LTEA_HepaRG_ABCB1: Life Technologies and Expression Analysis (LTEA) Assay for ABC Transporter (ABCB1) using HepaRG (AID 2283460); details: mRNA level, 48 h; actives raise or lower the signal
Method in brief: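 HepaRG, 48 h exposure, 8-pt half-log series from 100 uM, 0.5% DMSO vehicle, duplicates. Readout: ABCB1 transcript by Fluidigm TaqMan qRT-PCR, housekeeping-normalized; bidirectional curve fit vs DMSO baseline.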

[5] = read-out: growth arrest and DNA damage 45 (GADD45B), GADD45B (gene 4616); assay: LTEA_HepaRG_GADD45B: Life Technologies and Expression Analysis (LTEA) Assay for growth arrest and DNA damage 45 (GADD45B) using HepaRG (AID 2283461); details: mRNA level, 48 h; actives raise or lower the signal
Method in brief: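 HepaRG, ~100,000 cells/well, 48 h plating; serum-free induction medium; cpd 100 uM top, half-log x8, 0.5% DMSO, duplicate, 48 h; lysis in RLT, RNA isolation, qRT-PCR; norm ACTB/GAPDH/POLR2A; bidirectional fit vs DMSO.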

[6] = read-out: ABC Transporter (ABCC3), ABCC3 (gene 8714); assay: LTEA_HepaRG_ABCC3: Life Technologies and Expression Analysis (LTEA) Assay for ABC Transporter (ABCC3) using HepaRG (AID 2283462); details: mRNA level, 48 h; actives raise or lower the signal
Method in brief: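 Human HepaRG, 48 h dosing, 8-pt half-log series from 100 uM, 0.5% DMSO vehicle, duplicates. ABCC3 mRNA by TaqMan qRT-PCR, housekeeping-normalized; bidirectional curve fit vs DMSO.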

[7] = read-out: ABC Transporter (ABCB11), ABCB11 (gene 8647); assay: LTEA_HepaRG_ABCB11: Life Technologies and Expression Analysis (LTEA) Assay for ABC Transporter (ABCB11) using HepaRG (AID 2283463); details: mRNA level, 48 h; actives raise or lower the signal
Method in brief: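 HepaRG, 48 h exposure, 8-pt half-log CRC top 100 uM, 0.5% DMSO vehicle, duplicates. Readout: TaqMan qRT-PCR of ABCB11 mRNA, housekeeping-normalized (ACTB/GAPDH/POLR2A). Bidirectional fit vs DMSO baseline.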

[8] = read-out: ABC Transporter (ABCC2), ABCC2 (gene 1244); assay: LTEA_HepaRG_ABCC2: Life Technologies and Expression Analysis (LTEA) Assay for ABC Transporter (ABCC2) using HepaRG (AID 2283464); details: mRNA level, 48 h; actives raise or lower the signal
Method in brief: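 HepaRG, 48 h post-plating; serum-free induction medium; cpd 8-pt, 100 uM top, half-log, 0.5% DMSO, duplicate, 48 h. Readout: ABCC2 mRNA by qRT-PCR, norm. ACTB/GAPDH/POLR2A. Bidirectional fit vs DMSO baseline.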

[9] = read-out: ATP-citrate lyase (ACLY), ACLY (gene 47); assay: LTEA_HepaRG_ACLY: Life Technologies and Expression Analysis (LTEA) Assay for ATP-citrate lyase (ACLY) using HepaRG (AID 2283466); details: mRNA level, 48 h; actives raise or lower the signal
Method in brief: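 qRT-PCR readout of ACLY transcript after 48 h chemical treatment of HepaRG cells; expression normalized to three housekeeping genes. Eight-point half-log series, highest 100 uM, 0.5% DMSO vehicle. Gain or loss fitted against DMSO baseline.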

[10] = read-out: Peroxisomal acyl-coenzyme A oxidase 1 (ACOX1) gene, ACOX1 (gene 51); assay: LTEA_HepaRG_ACOX1: Life Technologies and Expression Analysis (LTEA) Assay for Peroxisomal acyl-coenzyme A oxidase 1 (ACOX1) gene using HepaRG (AID 2283467); details: mRNA level, 48 h; actives raise or lower the signal
Method in brief: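 HepaRG, 48 h chemical exposure, 8-pt half-log series from 100 uM top, 0.5% DMSO vehicle, duplicates. Readout: ACOX1 mRNA by Fluidigm qRT-PCR, housekeeping-normalized; bidirectional fit vs DMSO baseline.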

[11] = read-out: Bcl-2 (BAD) gene, BAD (gene 572); assay: LTEA_HepaRG_BAD: Life Technologies and Expression Analysis (LTEA) Assay for Bcl-2 (BAD) gene using HepaRG (AID 2283469); details: mRNA level, 48 h; actives raise or lower the signal
Method in brief: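 HepaRG, 48 h exposure, 8-pt half-log curve from 100 uM in 0.5% DMSO, duplicates. Readout: TaqMan qRT-PCR for BAD mRNA, housekeeping-normalised (ACTB/GAPDH/POLR2A); gain or loss fitted against DMSO baseline.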

[12] = read-out: Bcl-2 (BAX) gene, BAX (gene 581); assay: LTEA_HepaRG_BAX: Life Technologies and Expression Analysis (LTEA) Assay for Bcl-2 (BAX) gene using HepaRG (AID 2283470); details: mRNA level, 48 h; actives raise or lower the signal
Method in brief: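 Human HepaRG cells treated in duplicate for 48 h across eight concentrations (max 100 uM, 0.5% DMSO); BAX expression measured by qRT-PCR.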

[13] = read-out: adenosine kinase (ADK) gene, ADK (gene 132); assay: LTEA_HepaRG_ADK: Life Technologies and Expression Analysis (LTEA) Assay for adenosine kinase (ADK) gene using HepaRG (AID 2283471); details: mRNA level, 48 h; actives raise or lower the signal
Method in brief: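 HepaRG (human liver), 48 h chemical exposure, 8-pt half-log series, top 100 uM, 0.5% DMSO vehicle. Readout: ADK mRNA by qRT-PCR vs housekeeping genes; bidirectional curve fit relative to DMSO baseline.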

[14] = read-out: Alpha-fetoprotein (AFP) gene, AFP (gene 174); assay: LTEA_HepaRG_AFP: Life Technologies and Expression Analysis (LTEA) Assay for Alpha-fetoprotein (AFP) gene using HepaRG (AID 2283472); details: mRNA level, 48 h; actives raise or lower the signal
Method in brief: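 Measures AFP mRNA change in HepaRG after 48 h chemical exposure (8 half-log concentrations, highest 100 uM, 0.5% DMSO). Fold change relative to DMSO, fitted in both directions.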

BCL2L11 (gene 10018) = assay: LTEA_HepaRG_BCL2L11: Life Technologies and Expression Analysis (LTEA) Assay for Bcl-2 (BCL2L11) gene using HepaRG (AID 2283473); details: mRNA level, 48 h; actives raise or lower the signal
Method in brief: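 Read-out is BCL2L11 transcript level by qRT-PCR, normalized to three housekeeping genes and fitted bidirectionally against 0.5% DMSO vehicle. HepaRG cells received chemicals for 48 h in serum-free induction medium, 100 uM down in half-log dilutions.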

[15] = read-out: Apolipoprotein A-V (APOA5) gene, APOA5 (gene 116519); assay: LTEA_HepaRG_APOA5: Life Technologies and Expression Analysis (LTEA) Assay for Apolipoprotein A-V (APOA5) gene using HepaRG (AID 2283474); details: mRNA level, 48 h; actives raise or lower the signal
Method in brief: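 Readout is APOA5 transcript level by qRT-PCR on Fluidigm dynamic arrays, normalized to three housekeeping genes. HepaRG cultures received chemicals for 48 h at up to 100 uM (half-log steps, 0.5% DMSO), with gain or loss scored relative to DMSO.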

[16] = read-out: Apoptosis regulator Bcl-2 (Homo sapiens) (UniProt P10415); assay: LTEA_HepaRG_BCL2: Life Technologies and Expression Analysis (LTEA) Assay for Bcl-2 gene using HepaRG (AID 2283475); details: mRNA level, 48 h; actives raise or lower the signal
Method in brief: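 Each chemical was tested in duplicate on HepaRG cultures held in serum-free induction medium for 48 h, highest concentration 100 uM with half-log dilutions. Transcript levels came from multiplexed qRT-PCR, normalised to housekeeping genes; activity was scored in either direction relative to DMSO.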

[17] = read-out: Bcl-2 (BID) gene, BID (gene 637); assay: LTEA_HepaRG_BID: Life Technologies and Expression Analysis (LTEA) Assay for Bcl-2 (BID) gene using HepaRG (AID 2283476); details: mRNA level, 48 h; actives raise or lower the signal
Method in brief: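 Assay used HepaRG hepatic cells treated 48 h in serum-free medium with half-log dilutions from 100 uM. Endpoint: BID mRNA, qRT-PCR, normalized to ACTB/GAPDH/POLR2A.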

Caspase-3 (Homo sapiens) = Caspase-3 (Homo sapiens) (UniProt P42574); assay: LTEA_HepaRG_CASP3: Life Technologies and Expression Analysis (LTEA) Assay for cysteine-aspartic acid protease (CASP3) using HepaRG (AID 2283477); details: mRNA level, 48 h; actives raise or lower the signal
Method in brief: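 Read-out is CASP3 mRNA level by TaqMan qRT-PCR in human HepaRG cells after 48 h chemical exposure. Eight half-log concentrations topping at 100 uM were tested in 0.5% DMSO; gain or loss was fitted relative to DMSO.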

[18] = CEETOX_H295R_TESTO: CeeTox H295R High-throughput Steroidogenesis Assay for Testosterone (TESTO) (AID 2283457); details: actives raise or lower the signal;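 for AC50: cells exposed to chemicals for 48 h before medium collection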
Method in brief: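 H295R, passage ≤10, 48 h dosing; media extracted with MTBE → HPLC-MS/MS for testosterone; 7-pt standard curve sets LLOQ/ULOQ; bidirectional fit vs DMSO; MTT viability same wells.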

Measured: AC50

Sequence of Caspase-3 (Homo sapiens) (P42574 whole entry, looked up): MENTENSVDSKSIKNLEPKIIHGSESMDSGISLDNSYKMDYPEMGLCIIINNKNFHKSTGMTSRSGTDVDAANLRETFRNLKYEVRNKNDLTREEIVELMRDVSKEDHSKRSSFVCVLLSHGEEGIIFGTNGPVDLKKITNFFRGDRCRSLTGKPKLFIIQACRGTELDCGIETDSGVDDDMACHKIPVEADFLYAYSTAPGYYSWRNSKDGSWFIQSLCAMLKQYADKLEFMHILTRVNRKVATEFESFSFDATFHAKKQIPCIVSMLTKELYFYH
Sequence of Apoptosis regulator Bcl-2 (Homo sapiens) (P10415 whole entry, looked up): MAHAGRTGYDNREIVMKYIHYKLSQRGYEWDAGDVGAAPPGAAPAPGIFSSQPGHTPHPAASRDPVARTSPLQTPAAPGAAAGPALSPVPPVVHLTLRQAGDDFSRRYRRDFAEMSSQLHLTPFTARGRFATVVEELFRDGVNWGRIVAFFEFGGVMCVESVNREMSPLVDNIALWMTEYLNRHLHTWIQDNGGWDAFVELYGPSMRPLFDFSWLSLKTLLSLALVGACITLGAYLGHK

Oc1cccc2cccnc12
not listed: [18]
inactive: all other assays above

CCC(C)(C)c1ccc(O)c(C(C)(C)CC)c1
active: [1] 74 µM
not listed: [18]
inactive: all other assays above

C[C@]12CCC(=O)C[C@@H]1CC[C@@H]1[C@@H]2CC[C@]2(C)[C@@H](O)CC[C@@H]12
active: [1] 35.7 µM | [7] 50 µM
not listed: [18]
inactive: all other assays above

COc1cc(-c2ccc(N)c(OC)c2)ccc1N
inactive: [2] | [3] | [4] | [5] | [6] | [7] | [8] | [9] | [10] | [11] | [12] | [13] | BCL2L11 (gene 10018) | [15] | [16] | [17] | Caspase-3 (Homo sapiens)
active: [1] 20.6 µM and 24.2 µM | [4] 50 µM | [5] 50 µM | [7] 71.5 µM | [8] 50 µM | [14] 50 µM

CC(=O)[O][Hg][c]1ccccc1
inactive: [1] | [5] | [16] | [17]
active: [2] 12.9 µM | [3] 14.5 µM | [4] 24.1 µM | [6] 13 µM | [7] 1.22 µM | [8] 27.2 µM | [9] 23.3 µM | [10] 15.2 µM | [11] 12.7 µM | [12] 0.552 µM | [13] 31.5 µM | [14] 5 µM | BCL2L11 (gene 10018) 11.9 µM | [15] 4.21 µM | Caspase-3 (Homo sapiens) 23.1 µM

C[C@@H]1C[C@@H]([C@H](O)CC2CC(=O)NC(=O)C2)C(=O)[C@@H](C)C1
inactive: [2] | BCL2L11 (gene 10018) | [16]
active: [3] 34.3 µM | [4] 83.5 µM | [5] 22.3 µM | [6] 0.921 µM | [7] 4.26 µM | [8] 27.3 µM | [9] 9.23 µM | [10] 50 µM | [12] 9.92 µM | [13] 81.2 µM | [14] 15.5 µM | [15] 26 µM | [17] 50 µM | Caspase-3 (Homo sapiens) 12.3 µM

CC(C)(C)c1cc(O)ccc1O
not listed: [6] | [18]
inactive: all other assays above

CC12CC1(C)C(=O)N(c1cc(Cl)cc(Cl)c1)C2=O (stereo unspecified)
active: [18] 25.4 µM | [4] 8.58 µM | [7] 6.92 µM | [10] 13.1 µM | [14] 25.8 µM
not listed: Caspase-3 (Homo sapiens)
inactive: all other assays above

Cc1ccccc1N
not listed: [18]
inactive: all other assays above

CN(CCCC(=O)c1cccnc1)N=O
inactive: [18]

O=C(O)C(F)(F)C(F)(F)C(F)(F)C(F)(F)C(F)(F)C(F)(F)F
active: [4] 0.101 µM
not listed: [18]
inactive: all other assays above

ClCC(Cl)CCl
active: [12] 9.92 µM | [15] 77.6 µM | [17] 84.3 µM
not listed: [18]
inactive: all other assays above
